Compound activity deposited in PubChem by several laboratories.
Efflux pump inh – blocks antifungal efflux pumps in multiplex yeast assay. S. cerevisiae Candida pump triplex, Nile Red efflux. inhibition, % at 10 µM. 0.44% of 330,000 active. AID 485275;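 active means plate passing quality check with inhibition over a set limit, or well fluorescence over plate mean plus 4 SD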;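 further: Nile Red retained in pooled yeast measured as flow cytometry median fluorescence; 0% = buffer negative control and 100% = Enniatin B positive control; higher means more Nile Red kept so more efflux inhibition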
AHR act – human AHR activation; AID 2796; AHR-responsive luciferase reporter cells, luminescence; activation, % at 5 µM; 2.5% of 320,000 active; in the data active means activation above about 47%;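 further: 0% = vehicle wells and 100% = reference agonist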
SUMO Mot1 rescue – blocks SUMOylation pathway, rescuing yeast Mot1-301 growth; 1% of 320,000 active; growth rescue, % at 18.8 µM; S. cerevisiae Mot1-301 growth rescue, ATP luminescence, 38.5C; percent above DMSO median, 100 means doubled; AID 2716;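 active means every valid replicate shows activation above 250% relative to neutral control wells; inactive means the rest, any valid replicate at or below 250%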;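 further: OY570 slx delta 5 strain wells were the positive control but not used for scaling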
Bfl-1 A1 inh – inhibitors of the anti-apoptotic protein A1, read as caspase activation. MEF A1-2A-BIM cells, Caspase-Glo 3/7 luminescence, 3 h; percent of clofoctol response, vehicle zero. caspase activation, % (test concentration not listed). 0.066% of 330,000 active. AID 2462;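 active means over half of replicate activation scores above 10%, or exactly half above 10 with the replicate mean above 10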
ALR H2O2 inh – blocks human ALR sulfhydryl oxidase activity | P55789 | purified ALR, DTT oxidation, H2O2 HRP-luminol luminescence | inhibition, % (no concentration beside the values) | 3.8% of 290,000 active | AID 485317;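 active means mean replicate inhibition above about 79%, with every replicate also reaching it, limit read from the data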
VLA-4 inh – inhibition in a human VLA-4 binding assay. P13612. VLA-4 expressing cells, ligand binding flow cytometry. inhibition, % (about 7 µM as worked out from the volumes in the protocol). 0.2% of 330,000 active. AID 2557; in the data active means inhibition above about 50%
Starred values were filed as active, the others as inactive; ? = inconclusive; / = no result given; + = active, no number. In the library only some 7.2% were active in any assay of this set; here they are far more common.

SMILES	Efflux pump inh	AHR act	SUMO Mot1 rescue	Bfl-1 A1 inh	ALR H2O2 inh	VLA-4 inh
CCn1c(N)c(C(=O)N2CCOCC2)sc1=S	0.0	-2.1	-2.3	-4.5	98.2*	9.5
CCOC(=O)N1CCN(C(=O)c2ccc3c(SCC(=O)O)c4c(nc3c2)CCC4)CC1	0.0	2.7	1.6	0.7	79.8*	6.0
COc1ccc(C(N)=O)cc1NC(=O)c1cccc(F)c1	0.1	60.6*	-19.8	1.2	0.0	4.8
CCOC(=O)C1CCN(C(=O)c2c(-c3c(Cl)cccc3Cl)noc2C)CC1	0.4	-1.5	476.0	0.4	-0.7	-1.3
O=C(CS(=O)c1ccc(F)cc1)Nc1ccccc1Cl (stereo not given)	0.4	-3.9	+	-0.6	3.5	-1.2
Cc1ccc(NC(=O)C2CC(=O)N/C(=N/N=C/c3ccco3)S2)cc1 (stereo not given)	0.1	41.6	-6.4	0.0	-2.6	18.9
COc1ccc(/C=N/NC(=O)C2C(C=C(Cl)Cl)C2(C)C)c(OC)c1 (stereo not given)	1.3	8.7	4.5	0.2	-0.2	16.8
O=CN/C=C/c1cc(O)ccc1O	0.0	0.3	19.9	-0.4	98.2*	5.3
Cc1cc(Cl)c2oc(C(=O)N3CCN(c4ccncc4)CC3)c(C)c2c1	-0.1	17.7	450.2*	2.4	/	16.0
CSC1=NCCN1C(=O)c1ccc(Br)o1	-0.1	-2.6	-7.0	-1.1	3.3	11.9
CC(c1ccon1)N(C)Cc1cn[nH]c1-c1ccc(-c2ccccc2)cc1 (stereo not given)	-0.1	61.2*	-4.9	0.1	2.5	8.4
O=C1CN(C(=O)CSc2ccccn2)c2ccccc2N1	0.0	19.3	1.8	0.4	-1.2	5.5
Nc1ccc(N=Nc2ccccc2)c2ccccc12	-0.3	54.5*	88.7	-0.5	-6.6	0.2
CN(Cc1cn(-c2ccccc2)nc1-c1ccc2c(c1)OCO2)Cc1nccn1C	-0.1	47.8*	-6.0	0.4	-11.2	-1.4
Cc1ccccc1COC(=O)CCC1=NS(=O)(=O)c2ccccc2N1	0.1	3.2	-1.0	-0.2	-1.2	3.8
C#CCNc1cc(-c2ccccc2)nc2ncnn12	-0.2	30.2	-2.5	0.3	-4.9	2.0
COc1ccc2cc(CCNC(=O)c3ccc(S(=O)(=O)N4CCCC4)cc3)c(=O)[nH]c2c1	-0.1	0.0	2.4	0.0	-3.4	3.0
O=C(Cc1ccc(Cl)cc1)N/N=C/c1ccncc1	-0.1	4.8	2.7	-1.0	-2.2	-2.9
C=CCN1CC(C(=O)N2CCC(Cc3ccc(Cl)cc3)(C(=O)OCC)CC2)CC1=O (stereo not given)	0.0	3.7	-2.6	-0.6	-2.0	30.1
Cc1ccccc1CN1CCSc2sccc2C1=O	0.0	-1.2	20.7	0.4	-4.3	-7.3
Cn1ncc(C#N)c1NC(=O)C1CC(c2ccccc2Cl)=NO1 (stereo not given)	-0.1	0.3	1.2	0.5	-6.1	2.6
Nc1nc(NCC2CCCO2)nc(Nc2ccc(F)cc2)c1[N+](=O)[O-] (stereo not given)	0.5	75.7*	-10.2	0.4	-15.6	6.1
CC(=O)C1=C(c2cccc([N+](=O)[O-])c2)N(C(C)=O)n2c(C)nnc2S1	-0.2	43.9	155.5	-0.9	97.7*	4.0
Cc1ccc(-c2csc(NC(=O)CN3CC(C)OC(C)C3)n2)cc1 (stereo not given)	0.0	15.3	4.0	0.5	98.2*	2.8
COc1cccc(-c2cc(C(F)(F)F)c3c(N)c(C#N)sc3n2)c1	0.0	55.4*	312.2	-0.7	1.5	11.0
SMILES	Efflux pump inh	AHR act	SUMO Mot1 rescue	Bfl-1 A1 inh	ALR H2O2 inh	VLA-4 inh
C[C@@H](C(=O)NNC(=O)c1ccc(Cl)cc1)N1C(=O)C2CC=CCC2C1=O (stereo not given in full)	0.1	7.3	3.2	0.1	0.4	-5.8
Nc1[nH]n2c(=O)c3c(nc2c1N=Nc1ccc(Cl)cc1)CCCC3	0.0	57.2*	-10.8	1.1	?	3.9
COc1cccc(CN2CCC(Oc3ccc(C(=O)N4CCCCC4)cc3)CC2)c1O	-0.3	-1.9	0.7	-0.4	84.2*	-15.4
Cc1cccc(NS(=O)(=O)c2nnc(NC(=O)c3cccc(C)c3)s2)c1	-0.2	2.9	-8.6	0.6	59.4	2.7
CC(=O)Nc1ccc(N/C=C(\C=O)c2nc3ccccc3o2)cc1	-0.1	13.7	1.7	0.0	-10.5	5.1
CCCCCN1C=CC=C/C1=C\C=C(C#N)C#N	0.4	0.0	-7.1	-0.1	99.0*	-4.0
COC(=O)c1ccc(C2c3[nH]c4ccccc4c3C[C@H]3C(=O)N(C4CC4)CC(=O)N23)cc1 (stereo not given in full)	-0.2	0.2	-21.7	1.5	-0.8	14.1
CCN(c1ccccc1)C1(O)C(=O)c2ccccc2C1=O	0.1	0.4	5.4	-0.2	95.3*	9.0
CCC1CCCCN1CCCNC(=O)c1cn(C)c2ccc(S(=O)(=O)N(C)C3CCCCC3)cc2c1=O (stereo not given)	0.1	-1.3	-6.9	0.5	-4.0	3.4
CC(C)(C)[C@H](N)C(=O)N[C@H]1CCC2C3CC=C4C[C@@H](O)CC[C@]4(C)C3CC[C@@]21C (stereo not given in full)	-0.2	-1.2	-2.2	11.4*	-4.2	0.9
CN1C[C@@H]2C(c3ccc(C(F)(F)F)cc3)C3(c4cccnc4)CC2(C3)[C@H]1c1ccccc1 (stereo not given in full)	0.0	2.4	15.3	-0.5	-39.9	-11.6
Cc1cc(N2CCCCCC2)nc2ccc(F)cc12	0.0	58.3*	0.4	-0.7	-5.1	23.4
Cc1nn(C)cc1C(C(=O)NC1CCCCC1)N(C(=O)Cc1cccs1)c1ccc(Cl)cc1 (stereo not given)	-0.1	2.4	52.1	1.0	12.7	6.6
CCc1ccc2[nH]c(=O)c(CN(Cc3ccc4c(c3)OCO4)Cc3nnnn3C3CCCC3)cc2c1	-0.3	61.8*	-11.2	-0.4	-3.6	-3.8
O=[N+]([O-])c1cccc(-c2nc(-c3ccncc3)no2)c1	0.0	29.2	-12.0	-4.8	-1.6	24.2
CC(C)n1nnnc1SCC(=O)N(C)C1CCS(=O)(=O)C1 (stereo not given)	0.0	0.1	5.2	0.2	-1.0	-1.1
Brc1ccc2c(c1)C(c1cccs1)=NNC(c1cccnc1)=N2	0.0	91.8*	24.1	0.7	-6.0	-12.1
COc1ccccc1OCCn1c(=O)oc2ccc(C)cc21	0.0	7.0	-13.1	-0.3	/	4.3
COc1cc(/C=N/n2c(-c3n[nH]c4c3CCC4)n[nH]c2=S)cc(OC)c1O	0.0	5.5	36.9	0.3	95.2*	2.2
Cc1cc(NS(=O)(=O)c2ccccc2)n(-c2ccccc2)n1	0.1	1.5	-10.7	0.6	/	-19.7
O=C(C1CC(=O)N(c2ccc3c(c2)OCCO3)C1)N1CCN(c2ccccc2O)CC1 (stereo not given)	-1.2	-1.9	3.2	-0.7	83.8*	7.1
CC(C)(O)C#Cc1ccc(C(=O)N2CCCC(CNS(=O)(=O)c3cccs3)C2)o1 (stereo not given)	-0.2	1.6	-12.5	-0.4	9.0	-113.4
O=C(Nc1ccc(Br)cc1F)c1sccc1-n1cccc1	-0.1	102.8*	-8.8	0.5	-4.3	22.0
Cc1noc(C)c1CSc1nc2ccccc2s1	0.1	21.2	20.3	-0.2	/	17.7
O=C(c1ccc([N+](=O)[O-])cc1[N+](=O)[O-])n1cnc2ccccc21	-0.1	59.1*	-13.9	-0.3	-29.4	-2.1
